NALP1 inh – NALP1 inhibition | S. cerevisiae NALP1/ASC/caspase-1 growth, X-gal OD620, 72 h | inhibition, % at 10 µM | hit rate 0.61% among 280,000; in the data active = inhibition mostly above about 24%, no sharp cut-off; inactive = mostly below about 32%
TIM10 inh – TIM10 yeast growth inhibition; S. cerevisiae TIM10 strain growth, BacTiter-Glo luminescence, 24 h; inhibition, % at 10 µM; hit rate 1.4% among 330,000;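 active = inhibition of 40% or more at the single tested concentration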;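 also: wild-type TIM10 isogenic control strain grown at permissive 25 °C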
NLRP3 yeast inh – blocks the NALP3 inflammasome reconstituted in yeast; Yeast reconstituted NLRP3/ASC/caspase-1, beta-gal luminescence, 24 h; inhibition, % at 10 µM; hit rate 0.39% among 330,000;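 active = inhibition of 50% or more; inactive = inhibition below 50%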;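 also: plate controls were induced DMSO wells for no effect and uninduced yeast grown without galactose for full effect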
V-ATPase pHluor – regulators of yeast V-ATPase proton transport; S. cerevisiae, pHLuorin cytosolic pH fluorescence; response, % at 10 µM; hit rate 0.37% among 350,000; AID 504577; in the data active = response mostly above about 7.3%, no sharp cut-off; inactive = mostly below about 5.4%; also: actives read high
tim23-1 inh – growth inhibitors of tim23-1 mutant yeast; inhibition, % at 20 µM; S. cerevisiae tim23-1 growth, BacTiter-Glo luminescence, 24 h; hit rate 1.3% among 330,000;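 active = growth inhibition of the mutant yeast at or above 50%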;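 also: temperature-sensitive mutant grown at 25 °C; plate controls were DMSO-treated mutant yeast for no effect and medium wells lacking yeast for full effect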
tim10-1 inh – inhibits growth of tim10-1 mutant yeast; S. cerevisiae tim10-1 ts strain growth, BacTiter-Glo, 24 h; inhibition, % at 20 µM; hit rate 2.2% among 330,000; AID 463190;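 active = inhibition of at least 40%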;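 also: mutant grown at 25 °C; 0% = DMSO wells with yeast and 100% = wells holding no yeast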
tim23-1 confirm – tim23-1 yeast growth inhibition, confirmed | shares compounds with tim23-1 inh | S. cerevisiae tim23-1 growth, BacTiter-Glo luminescence, 24 h | inhibition, % at 20 µM | hit rate 83% among 4,400 | AID 463218;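 active = inhibition above about 39% in either of two replicate wells at 20 µM, limit read from the data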;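 also: temperature-sensitive tim23-1 mutant grown at 25 °C; 0% = DMSO wells with yeast and 100% = medium wells without yeast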
Starred values were filed as active, the others as inactive; . = no result given. Shown are actives, neighbours in structure and some others; about 4.2% of the full set was active somewhere.

SMILES	NALP1 inh	TIM10 inh	NLRP3 yeast inh	V-ATPase pHluor	tim23-1 inh	tim10-1 inh	tim23-1 confirm
COc1ccc(C2CC(=O)Oc3cc(O)ccc32)cc1 (configuration not stated)	.	7	.	0	57*	2	46*
O=C(NCCCn1ccnc1)C(=O)NC1CCCCC1	-6	-2	2	7	7	0	.
CC1=NNC(=O)/C1=C\c1cn(-c2ccccc2)nc1-c1ccc(F)cc1	8	.	.	-6	.	.	.
O=S(=O)(c1ccc2nc(-c3ccccc3)[nH]c2c1)N1CCN(c2cccc(Cl)c2)CC1	38	23	29	-2	15	15	.
Oc1c(C(c2ccc(Cl)cc2)N2CCCC2)cc(Cl)c2cccnc12 (configuration not stated)	0	20	19	-3	64*	-10	68*
O=C(OCc1cccs1)c1ccccc1NS(=O)(=O)c1ccc2c(c1)OCCO2	-16	9	12	-2	14	28	.
Cc1ccc(C(=O)N2CC(C)CC(C)C2)cc1NC1=NC2CS(=O)(=O)CC2S1 (configuration not stated)	-8	-6	17	-1	-1	-12	.
c1ccc2c(-c3ccc(OCCN4CCCCC4)cc3)c(-c3ccsc3)sc2c1	.	29	32	2	63*	-6	65*
CCOC(=O)C1(CCOC)CCN(Cc2ccc(COC)o2)CC1	5	-22	8	2	2	-15	.
COc1ccccc1OCCCCN1CCN(c2ccccc2OC)CC1	47	-2	1	-4	2	6	.
C=CCNC(=O)C(=O)Nc1ccc2c(c1)N(S(=O)(=O)c1cccs1)CCC2	.	35	16	1	51*	35	42*
CC(C)[C@H](NC(=O)c1ccccc1)C(=O)OCC(=O)/C=C1/N(C)c2ccccc2C1(C)C	34	8	6	2	32	29	.
Cc1ccc(S(=O)(=O)N/N=C/c2cc(Br)ccc2O)cc1	15	9	-18	-7	36	23	.
Cc1ccccc1[C@]1(C)ON(c2ccccc2C(F)(F)F)C1=O	.	31	35	.	53*	9	58*
CC12CCC(=O)N1C(C(=O)NNC(=O)c1cccc(Cl)c1)CS2 (configuration not stated)	.	-9	12	-3	-13	-20	.
CC1(O)c2ccccc2C(=O)N1CCc1ccccc1F (configuration not stated)	15	2	16	1	6	15	.
COc1ccc(-c2nc(-c3cccc(C)c3)nc(N3CCN(C)CC3)c2C#N)cc1	16	36	24	0	59*	30	44*
Cc1cccc(-c2nc(Nc3ccc(N4CCOCC4)cc3)c3ccccc3n2)c1	25	6	25	-5	32	27	.
O=C(NC(=S)N1CCCc2ccccc21)c1ccco1	4	21	22	1	7	11	.
O=C(Nc1ccccc1C(=O)N/N=C/c1ccco1)c1ccc(Cl)cc1	20	22	-11	0	40	39	.
Cc1ccc(C)c(N=Nc2ccc(O)c3ncccc23)c1	2	7	17	13	0	33	.
COc1ccc(CCCC(=O)N/N=C/c2ccc(C)cc2)cc1	3	0	34	-1	56*	31	51*
Clc1ccccc1-c1ccc2ncnc(NCc3cccs3)c2c1	.	31	17	3	54*	27	34
Cc1[nH][nH]c(=O)c1C(c1ccc(-c2ccc(C(=O)O)cc2)o1)c1c(C)[nH][nH]c1=O	-8	.	.	2	.	.	.
Cc1ccc(S(=O)(=O)N2CCCN(S(=O)(=O)c3ccccc3Br)CC2)cc1	.	2	.	2	52*	22	24
SMILES	NALP1 inh	TIM10 inh	NLRP3 yeast inh	V-ATPase pHluor	tim23-1 inh	tim10-1 inh	tim23-1 confirm
Cc1nn(CC(=O)O)c(C)c1N	.	0	-10	1	19	-4	.
CCn1cnc2cc(NCc3ccc(C)cc3)ccc21	5	4	-13	-2	6	-18	.
Cn1c(N2CCOCC2)nc2c1c(=O)n(Cc1ccc(Cl)c(Cl)c1)c(=O)n2C	31	15	43	0	55*	37	38
Cc1cccc2c(=O)c(C(=O)NCc3ccc(F)cc3)c[nH]c12	8	2	3	-1	6	-2	.
CCC(C)n1cnc2c(c1=O)c1nc3ccccc3nc1n2Cc1ccc(OC)cc1 (configuration not stated)	18	35	20	0	53*	37	52*
COc1ccc2c(c1)-c1c(ssc1=S)C(C)(C)N2	17	31	30	-2	53*	32	47*
COc1cccc(OC)c1OCCNCCO	16	-3	4	0	9	16	.
O=C(NCc1csc(-c2cccs2)n1)Nc1cccc(Cl)c1	20	37	26	-2	53*	24	64*
Cc1ccc(/C=C(\NC(=O)c2ccc(C)cc2)c2nc(=S)[nH][nH]2)cc1	8	28	5	-2	53*	21	36
O=C1C=C(c2ccc3c(c2)OCCO3)C[C@@H](c2ccc(F)cc2)C1	.	17	1	-2	51*	22	48*
COc1ccc(CNC(=O)Nc2cccc(Cl)c2)cc1	-4	9	12	3	22	-27	.
Cc1ccc(S(=O)(=O)N2C(=O)C(C)SC2=Nc2ccccc2)cc1 (configuration not stated)	27	12	-2	2	0	5	.
NS(=O)(=O)c1ccc(-c2ccc(/C=N/NC(=O)c3ccc([N+](=O)[O-])cc3)o2)cc1	15	-32	-3	-2	-11	1	.
Cc1ccc(NC(=O)Cn2c(=O)cnc3ccccc32)cc1S(=O)(=O)N(C)C	17	1	9	1	-2	10	.
CN(C)CCCN1C(=O)c2cccc3c(Br)ccc(c23)C1=O	11	28	3	-6	62*	38	71*
Oc1ccc(Br)cc1CNc1cnc2ccccc2c1	1	27	23	-3	76*	19	68*
Cc1[nH]n(-c2ccccc2)c(=O)c1/C=C1\C=NN=C1c1ccccc1	-8	22	7	-2	62*	26	55*
COc1ccccc1CNC(=O)Cn1c(=O)oc2cc(S(=O)(=O)N3CCCC3)ccc21	20	2	-3	0	0	-1	.
CCN(CC)c1ccc(/C=N/NC(=O)OC)c(O)c1	4	26	49	0	59*	16	36
